# Laboratory results taken from PubChem BioAssay (NCI).
# This is part of a sample that, as a whole, favours compounds with a hit. Of some 83,000 tested, about 20% had one in any assay.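 Activity criterion: percent growth below 10, measured after cells in 96-well plates were exposed to a single compound concentration for 48 hours.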 The source made the active and inactive calls.
# Test system: UO-31 renal
# Experiment: NCI-60 one-dose screen, 48 h (100 = growth as untreated, 0 = no growth, -100 = all killed)
# Settings: 10 µM unless noted
# Protocol: Growth inhibition of the UO-31 human tumor cell line is measured as a screen for anti-cancer activity. Cells are grown in 96 well plates and exposed to the test compound for 48 hours. Compounds are tested at a single concentration, which is 10^-5 M for most compounds. The reported endpoint is percent growth (GI% or GIPRCNT), where numbers from 0 - 100% represent growth inhibition, and numbers from -100% - 0 represent cell death. For example, a value of 40 represents 60% growth inhibition. A value of 0 means no net growth occurred over the course of the experiment. A value of -40 indicates 40% of cells at the beginning of the experiment died by the end of the experiment. A value of -100 means all cells are dead at the end of the experiment.
# NCI-60 Human Tumor Cell Lines Screen was performed using the standard one-dose NCI protocol, which is described in more detail at https://dtp.cancer.gov/discovery_development/nci-60/default.htm.
# Compounds with GIPRCNT values below 10 were considered active. Activity score was based on GIPRCNT using the following formula: […]
# Score is 0 for GIPRCNT values of 100 or above, 50 for GIPRCNT values of 0, and 100 for GIPRCNT values of -100.
row,Compound,growth
1,Nc1cc2nc3ccccc3nc2cc1N,74.2% (inactive)
2,CO[C@H]1CC[C@@]2(C)C(=CC[C@@H]3[C@@H]2CC[C@]2(C)C(=O)C(=O)C[C@@H]32)C1,86.9% (inactive)
3,ClCCN(CCCl)Cc1ccc(Nc2ccnc3cc(Cl)ccc23)cc1,34.6% (inactive)
4,Clc1cccc(NCOOC2(OOCNc3cccc(Cl)c3)CCCCCC2)c1,-47.3% (active)
5,COC(=O)[C@@]1(O)C[C@H]2O[C@]1(C)n1c3ccccc3c3c4c(c5c6ccccc6n2c5c31)C(=O)NC4,-57.9% (active)
6,Cc1ccc(C(Cc2ccccc2)NCCO)cc1 (stereo not given),86.1% (inactive)
7,NC(=O)C(Br)c1ccccc1 (stereo not given),102% (inactive)
8,CCN(CCO)C(Cc1ccccc1)c1ccccc1 (stereo not given),94% (inactive)
9,O=C(O)CNC(=O)C(Cl)(Cl)Cl,87.6% (inactive)
10,[Cl][Hg][c]1cc[c]([Hg][Cl])o1,3.18% (active)
11,O=C1C2CC=CCC2C(=O)N1SC(Cl)(Cl)Cl (stereo not given),4.07% (active)
12,Nc1c(F)cc(-c2nc3cc(F)ccc3[se]2)cc1F,60.2% (inactive)
13,C/C(=C\c1ccn(-c2ccc(N)cc2C(F)(F)F)n1)[C@@H]1C[C@@H]2O[C@]2(C)CCC[C@H](C)[C@H](O)[C@@H](C)C(=O)C(C)(C)[C@@H](O)CC(=O)O1,38.2% (inactive)
14,COc1ccc(/C=C\c2cc(OC)c(OC)c(OC)c2)cc1OCC(=O)Nc1nc2ccc(OC(F)(F)F)cc2s1,25.4% (inactive)
15,C[Se]C(=O)c1ccccc1OC(C)=O,33% (inactive)
16,CC[C@H](C)[C@H](NC(=O)c1nccn1C)C(=O)N(C)[C@H](C[C@@H](OC(C)=O)c1nc(C(=O)N[C@@H](Cc2ccccc2)C[C@H](C)C(=O)OC)cs1)C(C)C,47.3% (inactive)
17,CC1=C(CCCNS(C)(=O)=O)C2=C(C)C3(CC3)[C@@](C)(O)C(=O)C2=C1,-32.6% (active)
18,ClC1=C(Cl)C(Cl)(C2(Cl)C(Cl)=C(Cl)C(Cl)=C2Cl)C(Cl)=C1Cl,-89.6% (active)
19,Cc1ccc(C(=O)NCCCOc2ccc(N)cc2Cl)cc1S(=O)(=O)F,70.7% (inactive)
20,O=C(O)C1C(C(=O)O)C2(Cl)C(Cl)=C(Cl)C1(Cl)C2(Cl)Cl.[Hg] (stereo not given),111% (inactive)

row,Compound,growth
1,CCCc1cc(O)c2c3c(c(=O)oc2c1)CN(C)CC3,22.7% (inactive)
2,Cc1ccc(N2COOC3(OOC2)C2CC4CC(C2)CC3C4)cc1,20.7% (inactive)
3,COC(=O)[C@@H](C)C[C@H](Cc1ccccc1)NC(=O)c1nc([C@@H](C[C@H](C(C)C)N(C)C(=O)[C@@H](NC(=O)[C@H]2CCCCN2C)C(C)C)OC(C)=O)sc1C(C)C,18.3% (inactive)
4,CC12CCC3C(C=CC4=C(N)C(=O)CCC43C)C1CCC2=O (stereo not given),64.6% (inactive)
5,CCN(CC)CCOC(=O)C(OC(C)C)(c1ccccc1)c1ccccc1,79.1% (inactive)
6,Brc1ccc2c(c1)c(-c1nc(-c3c[nH]c4ncccc34)cs1)cn2CCN1CCOCC1,35.8% (inactive)
7,CC[C@H](C)[C@H](NC(=O)[C@H]1CCCCN1C)C(=O)N(C)[C@H](CC(=O)c1nc(C(=O)N[C@@H](Cc2ccccc2)C[C@H](C)C(=O)O)cs1)C(C)C,88.6% (inactive)
8,CC12CCC3C(CCC4=CC(=O)CCC43CF)C1CCC2=O (stereo not given),87.8% (inactive)
9,NC(=S)c1cn(C2OC(CO)C(O)C2O)c2ncnc(N)c12 (stereo not given),-9.32% (active)
10,N#CC1(c2ccccc2)CCN(Cc2ccccc2)CC1,108% (inactive)
11,CC(C)(C)C(=O)OCOP(=O)(NCc1ccccc1)C1CCCN(O)C1=O (stereo not given),1.82% (active)
12,COc1ccc(C2=N[C@@H](Cc3ccccc3)C(=O)Nc3ccsc32)cc1,57% (inactive)
13,O=C1OCC2=C1C(c1ccccc1)c1cc3c(cc1N2)OCO3 (stereo not given),45.6% (inactive)
14,CN[C@@]1(c2ccccc2Cl)CCCC[C@@H]1NCC1CCCO1 (stereo not given in full),86.4% (inactive)
15,CC12CC(=O)C3(SC#N)C(CCC4=CC(=O)CCC43C)C1CCC2=O (stereo not given),39% (inactive)
16,C=C1[C@@H](C)[C@H]2[C@H](Cc3ccccc3)NC(=O)[C@]23[C@@H](O)/C=C/[C@@](C)(O)C(=O)[C@@H](C)C/C=C/[C@H]3[C@@H]1O,31.6% (inactive)
17,O=C1C(Cl)=C(N2CCOCC2)C(=O)c2ccccc21,51.8% (inactive)
18,Cc1c(O)c(CN(CCCl)CCCl)cc(CN(CCCl)CCCl)c1O,70.3% (inactive)
19,CCOC(=O)[C@@H](C)C[C@H](Cc1ccccc1)NC(=O)c1csc([C@@H](C[C@H](C(C)C)N(C)C(=O)[C@H](CC)NC(=O)[C@H]2CCCCN2C)OC(C)=O)n1,33.7% (inactive)
20,N#CC1(C#N)C(c2ccc(N(CCCl)CCCl)cc2)OC23CCCCC2C1(C#N)C(=N)O3 (stereo not given),72.1% (inactive)
